This excerpt belongs to a sample that is enriched for hits.
Pf Dd2 inh = Plasmodium falciparum Dd2 growth inhibition. P. falciparum Dd2 growth, SYBR Green, 72 h. Potency, µM (top dose mostly 28.9 µM), usual class: inhibitors. 120,000 compounds, 4.3% hits; active = well fitted inhibition curve with a large enough effect; also: nearly all actives have a fitted effect of over 65% in size
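Readout: SYBR Green fluorescence, 485 nm excitation, 535 nm emission, after ~16 h lysis at 37C. Before that, Dd2-infected red cells (2.5% hematocrit) grew 72 h with compound, 29 uM top final concentration.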
Of the large screens only hits and unclear results are named; the others gave an inactive call.

CC(=O)N1CCC(N[C@H]2C[C@@H](Cc3cc(CN4CCCCC4)on3)C2(C)C)CC1	none
O=C(Cn1c(-c2cccs2)cc2ccccc21)N1CCN(c2ccc(Cl)cc2)CC1	none
CN1CCN(C(=O)N2CCCC(CNS(=O)(=O)c3cccs3)C2)CC1 (stereo not drawn)	none
CCOC(=O)c1c(NC(=O)c2ccc(S(=O)(=O)N3CCC(C)CC3)cc2)sc2c1CCN(CC)C2	Pf Dd2 inh 8.9µM
COc1ccc(C(=O)N2CCCCCC2c2nnc(-c3ccccc3)o2)cn1 (stereo not drawn)	none
COCCN1C(=O)c2ccccc2C(C(=O)Nc2cc(C)ccn2)C12CCCCC2 (stereo not drawn)	Pf Dd2 inh 13µM
Cc1cccc(NC(=O)C2(C)CCCCC(=O)N2)c1 (stereo not drawn)	none
O=C1[C@@H]2C[C@@H](O)CN2C2(CN(C3Cc4ccccc4C3)C2)C(=O)N1Cc1ccccc1F	none
Cc1csc(NC(=O)[C@@H]2CCC[C@@H](NCc3cccnc3)CN(C)C(=O)C2)n1	none
Cc1cn2nc(C(=O)Nc3cccc(F)c3C)cc2c(N2CCCC2)n1	none
CC(C)(C)c1ccc(C(=O)N[C@H]2CC(C)(C)[C@@H]3C[C@@](C)(O)CC[C@]23CCC(=O)N2CCCC2)cc1	none
CCOc1ccccc1CN1CCC2(CCN(C(=O)C3CC3)CC2)Oc2ccccc21	none
COCCC(=O)N1CCCC(c2nc(CCOc3cccc(C)c3)no2)C1 (stereo not drawn)	none
CN1CCC(Cn2ccc3c(N4CCOCC4)nc(-c4ccc5cn[nH]c5c4)cc32)CC1	Pf Dd2 inh 3.5µM
CCOc1ccc(Nc2ncnc3onc(-c4ccc(Cl)cc4)c23)cc1	none
O=[S+]1([O-])NC2(CCN(Cc3ccc(F)cc3)C2)COc2ncccc21 (stereo not drawn)	none
Cc1cccc(N2CCN(C(=O)CCc3c(C)nc4c(c3C)c(=O)n(C)c(=O)n4C)CC2)c1C	none
O=C(c1ccc(F)cc1Cl)N1CCC(n2cc(-c3nc(C4CC4)no3)nn2)C1 (stereo not drawn)	none
C[C@@H](NC(=O)C[C@@H]1c2nc(-c3cccnc3)sc2C[C@@H]2[C@](C)(CO)[C@H](O)CC[C@]21C)c1ccccc1	none
CCC1=C(C(=O)OC)C(c2ccccc2)N2C(CC(=O)N(C)Cc3ccccc3)=CSC2=N1 (stereo not drawn)	none
C#CCN(C)C(=O)C[C@@H]1c2nc(NC(=O)COC)sc2C[C@@H]2[C@](C)(CO)[C@H](O)CC[C@]21C	none
COC[C@@H]1CN(C(=O)c2occc2C)C[C@H]1c1nc(C2CC2)no1	none
O=C(Cn1cc(SCc2ccccc2F)c2ccccc21)N1CCCCC1	none
COCCN1CCCCCC(O)c2cc(C(=O)NCCc3c[nH]c4ccccc34)ccc21 (stereo not drawn)	Pf Dd2 inh 5µM
COc1ccccc1C(=O)Nc1ccc([C@@H](O)[C@H]2COCC(=O)N2Cc2ccc(F)cc2)cc1	none
Cc1nn(-c2ccc(C(C)C)cc2)c(C)c1[C@@H]1C=C[C@@H](NC(=S)NC2CCCCC2)C1	none
COc1ccc(-c2nc3scc(CCNC(=O)c4cccc(Br)c4)n3n2)cc1	Pf Dd2 inh 1µM
CC(C)CCN1CCC(N2CCN(S(=O)(=O)c3ccc(Cl)cc3)CC2)C1=O (stereo not drawn)	none
CC1=Nc2cc(C(=O)NC3CCCC3)ccc2Sc2ccc(Cl)cc21	Pf Dd2 inh 11µM
CC(C)C(=O)NC1CCN(c2cn[nH]c(=O)c2)CC1	none
Cc1c(C(C)NC(=O)CN2CCOC2=O)cnn1-c1ccc(F)cc1F (stereo not drawn)	none
COc1nccnc1NC1CCN(C(=O)Cc2c(C)noc2C)CC1	none
O=[S+]1([O-])NC2(CCN(Cc3cccnc3)CC2)CNc2ccccc21	none
CC(C)(C)CC(=O)NC1CCN(c2ccc(F)cc2)C1=O (stereo not drawn)	none
Cc1ncoc1C(=O)N1CCCC(c2nc(-c3cccnc3)no2)CCNC(=O)CC1 (stereo not drawn)	none
COc1ccc(C(=O)N2CCC3(CC2)NCCc2c3[nH]c3ccccc23)cc1	none
CC[C@H]1CN(C(=O)NC2CCCCC2)CC[C@H]1CC(=O)Nc1nccs1	none
COc1ccc(OCC(=O)Nc2cc(-c3nc4ccccc4s3)ccc2C)cc1	none
O=C(CSc1nc2cc(C(=O)NC3CCCC3)ccc2c(=O)n1CC1CCCO1)c1ccc(F)cc1 (stereo not drawn)	none
CN(C)c1ccc(CN2CCc3nc(N4CCN(c5ccccn5)CC4)ncc3C2)cc1	Pf Dd2 inh 13µM
COc1cccc2cc(-c3nc(-c4ccc(C)cc4)c(C)s3)c(=O)oc12	none
CN1C(=O)C2(c3ccccc31)N(c1ccc(Br)cc1)C(=O)CS2(=O)=O (stereo not drawn)	none
COc1nccnc1NC1CCNCC1	none
CCc1ccc(NC(=O)CSc2nc(-c3ccccc3)c(C#N)c(=O)[nH]2)cc1	none
COc1cccc(N2CCN(C(=O)Cn3c(-c4cccs4)cc4ccccc43)CC2)c1	none
CC(=O)NC1(C)CCN(Cc2cccc(-c3cccc(Cl)c3)c2)C1 (stereo not drawn)	none
COC(=O)N1CCC2(CC1)C(=O)NN=C2C1CC1	none
COc1ccc(NC(=O)C[C@H]2NC(=O)c3ccccc3NC2=O)cn1	none
Cc1cc(NC(=O)Nc2csc3c2CCCC3)ccc1Br	Pf Dd2 inh 13µM
O=C(NC[C@H]1OC[C@@H](NCc2ccccn2)[C@@H]1O)c1ccccc1	none
Cn1ccc2c(C(=O)N3CCCC(c4ccc(C(=O)O)cc4)C3)cccc21 (stereo not drawn)	none
O=C(CCc1ccccc1)NCCC1CCN(C(=O)Nc2ccc(F)cc2F)CC1	none
Cc1cccc(-n2nc(C)c(CCC(=O)N3CCSCC3)c2Oc2ccccc2C)c1	Pf Dd2 inh 8.9µM
Cc1ncc2n1C(=O)N(C1CCN(Cc3ccsc3)CC1)C2	none
Cc1ccccc1CN1C(=O)c2ccccc2Sc2ccc(C(=O)N3CCCC3)cc21	none
CN1C(=O)[C@H]2CN(Cc3cn[nH]c3-c3cccc(Br)c3)C[C@H]2C1=O	none
Cn1cc(-c2ccc(O)c(F)c2)c2nc(COc3ccc(Cl)cc3)cn2c1=O	Pf Dd2 inh 10µM
Cn1cc(CN2CCN3CCCC3C2)c(-c2ccc(C3CCCCC3)cc2)n1 (stereo not drawn)	Pf Dd2 inh 8.9µM
CC(C)OCCCNC(=O)C1Cn2cccc2C(=O)N1Cc1ccccc1 (stereo not drawn)	none
CCCC1c2nccn2CCCN1C(=O)CCc1c(C)nn(C)c1C (stereo not drawn)	none
O=C(CSc1nnc(-c2ccc(Cl)cc2)c(-c2ccc(Cl)cc2)n1)NC1CCCC1	none
Cc1c(-c2ccc(Br)cc2)c(=O)oc2ccc(OC(=O)N3CCOCC3)cc12	none
Cc1nn(-c2ccccc2)c2nc(C3CC3)cc(C(=O)Nc3cccc(F)c3)c12	Pf Dd2 inh 10µM
CC(C)N1C[C@H](O)C[C@H]1c1nnc2n1CCN(C(=O)CC1CCCC1)CC2	none
Cc1ccc(CNC(=O)Cn2cccc2-c2nc(-c3ccc(F)cc3)no2)cc1	none
Cc1ccc(C(=O)N2CC3(C2)C(=O)Nc2ccccc23)cc1	none
O=C1C(N2CCN(S(=O)(=O)c3cc(F)ccc3F)CC2)CCN1Cc1cccnc1 (stereo not drawn)	none
Cc1cc(NC(=O)Nc2nnc(N(C)C3CCCCC3)s2)ccc1Br	none
COc1ccc(C(=O)Nc2nc3n(n2)C(c2ccc(Cl)cc2)C=C(c2ccccc2)N3)cc1OC (stereo not drawn)	Pf Dd2 inh 7.9µM
Cc1ccccc1Nc1cc2c(nc1-c1ccccc1)nc(C(=O)NCCN(C)C)n2C	Pf Dd2 inh 7.94µM

Screens: PubChem BioAssay, National Center for Advancing Translational Sciences (NCATS)
